For the first assay, the target named is SLC7A13. The assay is described as follows: pooled miR-30 sensor sort-seq; sequence = guide strand. To be noted: shRNA.
Take TTCAGCATCAAAAGCATTCTGA: the sensor-assay potency score (higher = more potent) was -0.117.

TTAACCTTGATTTGGAATCTGA yielded a sensor-assay potency score (higher = more potent) of 0.0155.

In the case of TAATCCGCTGAGAACTAACAGA, the sensor-assay potency score (higher = more potent) is -0.752.

As for ATCATTAATAATATAGACCATA, the sensor-assay potency score (higher = more potent) was -1.16.

For the sequence ATATAGACCATAATGAACCCGT, the sensor-assay potency score (higher = more potent) is -0.357.

For the sequence TAAATAAACTACAGTCACCAGA, the sensor-assay potency score (higher = more potent) was -0.342.

Regarding TTAATAAGCAAAAAACTTGTGC, the sensor-assay potency score (higher = more potent) is -0.255.

Turning to AAATCGTTCTACATTCTCCTTT, the sensor-assay potency score (higher = more potent) was 0.252.

Regarding TATGCCAACACACCTTTGGGGG, the sensor-assay potency score (higher = more potent) is -0.996.

In the case of TAATTGTAAATAGCAAGTCATC, the sensor-assay potency score (higher = more potent) is -1.71.

Regarding TTATCAGGAACACTACTCCAGT, the sensor-assay potency score (higher = more potent) was -0.614.

In the case of TAGTATTGAGCTCCACTGCATG, the sensor-assay potency score (higher = more potent) was -1.

The target of the next assay is SLC8A1. The description is as above. To be noted: shRNA.
With ATGTTCTCTAGCATGAACCTTC, the sensor-assay potency score (higher = more potent) is -0.822.

As to TTGTAAAACAGAAGTCTCCTAT, the sensor-assay potency score (higher = more potent) was 0.149.

For the sequence TTGTCTTGGTGGTCTCTCCATT, the sensor-assay potency score (higher = more potent) is -0.926.

TTCTCTAGCATGAACCTTCCTG: the sensor-assay potency score (higher = more potent) was -0.164.

For the sequence TTGAACATGATGATGCCCCTGG, the sensor-assay potency score (higher = more potent) was determined as 0.652.

Take TAATCTTCCTTGTCTCTCCGTC: the sensor-assay potency score (higher = more potent) amounted to 0.74.

TTTATCTGGATGCTTCTGCTTA: the sensor-assay potency score (higher = more potent) was -0.388.

In the case of TATCACAACAACATTTCCGAAC, the sensor-assay potency score (higher = more potent) was -0.676.

Sequence TTAATCTTCCTTGTCTCTCCGT displayed a sensor-assay potency score (higher = more potent) of 0.395.

The sequence TAAAACTGACAGACAATCCCAA came in with a sensor-assay potency score (higher = more potent) of 0.165.

For TCTTACAGTAATATGATCCAGT, the sensor-assay potency score (higher = more potent) was 0.348.

A further assay has as its target SLC8A3. The assay is described as above. To be noted: shRNA.
For TTAAATACTGTGTAAAGTCGGT, the sensor-assay potency score (higher = more potent) was -0.0881.

In the case of TTGATCAGTTTGTCCACCGTAG, the sensor-assay potency score (higher = more potent) turned out to be 0.465.

As for TTTCTTAATTGTCACCTCCCTC, the sensor-assay potency score (higher = more potent) is -0.959.

Regarding TTGATCTTGCGAGTCTCTCCGT, the sensor-assay potency score (higher = more potent) is -0.572.

In the case of TTTGTAGTCCACATACATGGTC, the sensor-assay potency score (higher = more potent) is -0.363.

Turning to TATTTGTAGAAGAGCAGTCGTT, the sensor-assay potency score (higher = more potent) was -0.77.

Regarding TTGTAGTCCACATACATGGTCT, the sensor-assay potency score (higher = more potent) is -0.435.

For TTTGTATCTGACTTGATTCAAC, the sensor-assay potency score (higher = more potent) was -0.929.

As to TGATCTTGCGAGTCTCTCCGTC, the sensor-assay potency score (higher = more potent) is -0.247.

For TACAAGAGCACGCTGATGCAGA, the sensor-assay potency score (higher = more potent) is -0.14.

Take TTCTGCTGCATGTTTCTTCAGG: the sensor-assay potency score (higher = more potent) was -0.419.

The target of the next assay is SLC9A10. The description is as above. Conditions: shRNA.
With TATCGGAAAATCTTTCTCCTTT, the sensor-assay potency score (higher = more potent) is -0.118.

TACAGTTGAACTTTGTCCCCAG showed a sensor-assay potency score (higher = more potent) of 0.193.

As to TATATGAACAAATTCCACCCAC, the sensor-assay potency score (higher = more potent) was -0.00398.

TTGAAATGTGCAACAAACCGAT showed a sensor-assay potency score (higher = more potent) of 0.415.

Source of the values: the OligoGym collection.
Further: reference of the scale not given here.
